# Laboratory results published in ChEMBL document CHEMBL3988442, “University of Dundee, Small-Polar-MMV Screening Library” (2021).
# Potency and affinity values are given separately.
# Target: Protein translocase subunit SecA (Escherichia coli (strain K12)) (UniProt P10408)
# Test: Assay to Identify E. coli SecA ATPase Inhibitors
# Type: functional
# Parameters: scale not given: direction of the effect not stated beside the values
# Settings: 30 µM
# Sequence of Protein translocase subunit SecA (Escherichia coli (strain K12)) (P10408 whole entry): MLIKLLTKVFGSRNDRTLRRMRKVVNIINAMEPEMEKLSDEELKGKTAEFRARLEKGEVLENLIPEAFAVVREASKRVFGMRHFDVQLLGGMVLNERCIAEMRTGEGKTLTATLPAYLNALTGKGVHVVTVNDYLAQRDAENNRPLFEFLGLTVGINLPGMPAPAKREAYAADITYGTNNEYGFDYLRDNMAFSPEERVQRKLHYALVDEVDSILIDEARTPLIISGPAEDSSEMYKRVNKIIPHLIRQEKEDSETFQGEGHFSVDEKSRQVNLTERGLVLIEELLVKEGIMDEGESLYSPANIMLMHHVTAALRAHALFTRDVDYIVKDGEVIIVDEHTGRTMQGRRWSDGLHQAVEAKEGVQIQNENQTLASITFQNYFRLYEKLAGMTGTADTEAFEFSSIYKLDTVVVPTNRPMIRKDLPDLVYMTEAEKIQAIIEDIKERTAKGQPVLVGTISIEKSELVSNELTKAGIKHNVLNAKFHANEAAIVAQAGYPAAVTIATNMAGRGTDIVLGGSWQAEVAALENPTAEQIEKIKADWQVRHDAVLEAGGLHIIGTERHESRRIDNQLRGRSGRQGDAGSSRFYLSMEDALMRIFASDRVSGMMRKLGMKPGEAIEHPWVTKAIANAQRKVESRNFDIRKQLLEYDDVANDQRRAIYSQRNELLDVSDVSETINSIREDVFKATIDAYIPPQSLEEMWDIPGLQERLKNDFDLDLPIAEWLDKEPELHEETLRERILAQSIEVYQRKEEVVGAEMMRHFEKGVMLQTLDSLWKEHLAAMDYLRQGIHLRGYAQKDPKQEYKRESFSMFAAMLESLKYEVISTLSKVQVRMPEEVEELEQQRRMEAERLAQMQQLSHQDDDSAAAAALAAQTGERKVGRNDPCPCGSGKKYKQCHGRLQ
row,SMILES,Percent Effect [%]
1,Cc1cccc2cc(CNCCCN3CCOCC3)c(=O)[nH]c12,-7.31
2,CC(C)N(C)C(=O)C1=NOC2(CCN(C(=O)c3ccncc3)C2)C1 (stereo not given),-3.37
3,Cc1cnn(CC(C)NCc2ccc(-n3cccn3)cc2)c1 (stereo not given),-1.91
4,Cc1nc(C)n(C2CCCN(C(=O)Cc3cccnc3)C2)n1 (stereo not given),-6.21
5,CN(C)C(=O)CN1CCCCC1c1nc(N)ncc1-c1cccc(F)c1 (stereo not given),-4.39
6,O=C(C1CC1)N1CCN(Cc2coc(-c3ccc(Cl)cc3)n2)CC1,-5.03
7,CN(CCNC(=O)N1CCN(Cc2ccon2)CC1)C1CCCC1,-7
8,c1csc(N2CCCN(Cc3nc(C4CC4)no3)CC2)n1,-5.91
9,N#Cc1ccc(C(=O)N2CC[C@H]3[C@@H]2CCC(=O)N3c2cccnc2)cc1,-4.52
10,Cc1nn(C)c(C)c1C1CCCN1C(=O)c1ccc(Cl)o1 (stereo not given),-4.75
11,Cc1nccn1-c1cc(CNC(=O)c2ccccn2)ccn1,-3.33
12,O=C1COc2c(cccc2C(=O)N2CCCCC2Cn2cccn2)N1 (stereo not given),-1.42
13,Cc1cc(C)n(CC2CCCN2CC(=O)N(C)C)n1 (stereo not given),-2.72
14,CC(C)(C)C(=O)NCCc1ccn(-c2ccccc2)n1,-5.41
15,CC(C)C(NC(=O)NCCNc1ccccn1)c1cccs1 (stereo not given),-6.06
16,Cc1ccc(CN2CCCC3(COCCN(Cc4c[nH]nn4)C3)C2)o1 (stereo not given),-2.92
17,CCNC(c1ccc(OC)cc1)c1cccnc1 (stereo not given),-5.06
18,CCN(CC1CCCO1)C(=O)Nc1cc(OC)c(OC)cc1C (stereo not given),-8.28
19,Cc1cc(C2CCCN2C(=O)c2cc3c(s2)CCC3)on1 (stereo not given),-6.23
20,COc1ccccc1[C@@H]1CN(C(=O)c2csc(C)n2)C[C@H]1C(=O)O,-2.85

row,SMILES,Percent Effect [%]
1,CCc1ccc(CN2CCC3(CC2)CC(N2CCN(C)CC2)CO3)cc1 (stereo not given),-9.52
2,Cc1ccc(C(=O)NC(C)CN2CCCC2=O)c(=O)[nH]1 (stereo not given),-6.8
3,CCc1nnc2n1CCN(C(=O)c1cc3ccc(F)cc3nc1C)C2,-5.47
4,CC(C)n1ccnc1C1CCN(Cc2ccc(Cl)c(F)c2)CC1,-4.75
5,CC(C)c1ncc2c(n1)CN(Cc1ccc(C(N)=O)cc1)CC2,-5.85
6,COc1cccc2c1ccn2CCC(=O)NCCCC(=O)O,-1.03
7,CN(C(=O)c1ccccn1)c1nc2c(s1)CCc1c-2cnn1C,-3.06
8,Cc1ccc2c(c1)OCCCC2NCc1nnc2n1CCCCC2 (stereo not given),-3.75
9,CC(C)c1noc(CN2CCN(C(=O)c3ccccc3F)CC2)n1,-4.33
10,O=C(c1ccc[nH]1)N1CCC(c2nccn2Cc2ccncc2)CC1,-3.39
11,O=S(=O)(Nc1cnn(C2CCOCC2)c1)c1ccc(F)c(F)c1,-2.82
12,CN(C)C(CNC(=O)c1cccc(-n2cnnn2)c1)c1ccccc1Cl (stereo not given),-1.38
13,CC(O)CN1CCN(C(=O)c2ccc(Br)o2)CC1 (stereo not given),-4.28
14,CC(NC1(CNC(=O)CC(C)(C)C)CCOCC1)c1ccccc1 (stereo not given),-5.63
15,CC(=O)N1CC(=O)N(c2ccccc2)CC12CCN(Cc1nccs1)C2 (stereo not given),3.29
16,CN(C)CC1CN(Cc2csc(C3CCCC3)n2)CCO1 (stereo not given),-2.18
17,Cc1cccc2nc(C(=O)N3CCC(Nc4cccnn4)CC3)cn12,-4.19
18,O=C(CCNc1ncccn1)N1CCCC(n2ccnc2)C1 (stereo not given),-7.87
19,CC(=O)N1CC(=O)N(c2cnn(C)c2)CC12CCN(CC1CC1)C2 (stereo not given),-2.91
20,COCCNC(=O)c1cc2c(s1)CCN2C(=O)c1ccccc1,-6.01

# Target: T1, Ubiquitin-activating enzyme e1, putative (Leishmania donovani (strain BPK282A1)) (UniProt E9BSI1)
# T1 sequence (whole entry): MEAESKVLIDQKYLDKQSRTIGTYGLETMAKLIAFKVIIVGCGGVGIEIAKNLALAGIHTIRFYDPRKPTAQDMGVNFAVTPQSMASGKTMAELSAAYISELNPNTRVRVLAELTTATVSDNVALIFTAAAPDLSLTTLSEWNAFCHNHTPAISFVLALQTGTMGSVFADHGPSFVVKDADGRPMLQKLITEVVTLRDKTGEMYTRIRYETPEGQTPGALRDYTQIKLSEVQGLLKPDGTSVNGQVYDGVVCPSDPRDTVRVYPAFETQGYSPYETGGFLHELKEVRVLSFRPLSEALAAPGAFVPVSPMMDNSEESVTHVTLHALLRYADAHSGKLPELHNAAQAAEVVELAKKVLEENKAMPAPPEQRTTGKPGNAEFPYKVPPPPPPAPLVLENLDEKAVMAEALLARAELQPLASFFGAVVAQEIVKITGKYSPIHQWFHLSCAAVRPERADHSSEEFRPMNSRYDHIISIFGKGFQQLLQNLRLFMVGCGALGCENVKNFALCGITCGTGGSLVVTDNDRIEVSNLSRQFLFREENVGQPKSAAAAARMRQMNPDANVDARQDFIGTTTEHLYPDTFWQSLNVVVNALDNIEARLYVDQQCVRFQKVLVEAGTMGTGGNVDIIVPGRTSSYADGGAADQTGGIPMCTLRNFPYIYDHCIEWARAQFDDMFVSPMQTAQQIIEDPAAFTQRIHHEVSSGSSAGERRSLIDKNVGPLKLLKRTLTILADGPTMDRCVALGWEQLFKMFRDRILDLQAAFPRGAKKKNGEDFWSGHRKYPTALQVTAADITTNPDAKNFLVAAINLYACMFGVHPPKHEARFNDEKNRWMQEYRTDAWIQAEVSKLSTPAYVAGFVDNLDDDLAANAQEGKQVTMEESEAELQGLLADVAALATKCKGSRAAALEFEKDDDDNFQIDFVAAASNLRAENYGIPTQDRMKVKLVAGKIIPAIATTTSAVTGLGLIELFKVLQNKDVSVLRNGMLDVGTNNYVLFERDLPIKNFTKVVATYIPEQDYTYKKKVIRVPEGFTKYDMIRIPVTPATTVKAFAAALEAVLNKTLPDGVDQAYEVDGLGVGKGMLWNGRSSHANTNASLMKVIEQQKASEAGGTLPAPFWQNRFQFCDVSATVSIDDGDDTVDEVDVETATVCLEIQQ
# Test: Leishmania donovani Ubiquitin Activating Enzyme (LdE1)
# Type: functional
# Parameters: scale not given: direction of the effect not stated beside the values
# Settings: 30 µM
row,SMILES,Percent Effect [%]
1,Cc1cccc2cc(CNCCCN3CCOCC3)c(=O)[nH]c12,17.6
2,CC(C)N(C)C(=O)C1=NOC2(CCN(C(=O)c3ccncc3)C2)C1 (stereo not given),2.74
3,Cc1cnn(CC(C)NCc2ccc(-n3cccn3)cc2)c1 (stereo not given),1.27
4,Cc1nc(C)n(C2CCCN(C(=O)Cc3cccnc3)C2)n1 (stereo not given),5.41
5,CN(C)C(=O)CN1CCCCC1c1nc(N)ncc1-c1cccc(F)c1 (stereo not given),21.3
6,O=C(C1CC1)N1CCN(Cc2coc(-c3ccc(Cl)cc3)n2)CC1,-7.79
7,CN(CCNC(=O)N1CCN(Cc2ccon2)CC1)C1CCCC1,2.67
8,c1csc(N2CCCN(Cc3nc(C4CC4)no3)CC2)n1,10.4
9,N#Cc1ccc(C(=O)N2CC[C@H]3[C@@H]2CCC(=O)N3c2cccnc2)cc1,13.5
10,Cc1nn(C)c(C)c1C1CCCN1C(=O)c1ccc(Cl)o1 (stereo not given),2.7
11,Cc1nccn1-c1cc(CNC(=O)c2ccccn2)ccn1,16.4
12,O=C1COc2c(cccc2C(=O)N2CCCCC2Cn2cccn2)N1 (stereo not given),10.4
13,Cc1cc(C)n(CC2CCCN2CC(=O)N(C)C)n1 (stereo not given),-2.7
14,CC(C)(C)C(=O)NCCc1ccn(-c2ccccc2)n1,13.9
15,CC(C)C(NC(=O)NCCNc1ccccn1)c1cccs1 (stereo not given),18.2
16,Cc1ccc(CN2CCCC3(COCCN(Cc4c[nH]nn4)C3)C2)o1 (stereo not given),2.67
17,CCNC(c1ccc(OC)cc1)c1cccnc1 (stereo not given),-1.27
18,CCN(CC1CCCO1)C(=O)Nc1cc(OC)c(OC)cc1C (stereo not given),27.9
19,Cc1cc(C2CCCN2C(=O)c2cc3c(s2)CCC3)on1 (stereo not given),5.26
20,COc1ccccc1[C@@H]1CN(C(=O)c2csc(C)n2)C[C@H]1C(=O)O,1.39

row,SMILES,Percent Effect [%]
1,CCc1ccc(CN2CCC3(CC2)CC(N2CCN(C)CC2)CO3)cc1 (stereo not given),0
2,Cc1ccc(C(=O)NC(C)CN2CCCC2=O)c(=O)[nH]1 (stereo not given),5.48
3,CCc1nnc2n1CCN(C(=O)c1cc3ccc(F)cc3nc1C)C2,15.6
4,CC(C)n1ccnc1C1CCN(Cc2ccc(Cl)c(F)c2)CC1,5.2
5,CC(C)c1ncc2c(n1)CN(Cc1ccc(C(N)=O)cc1)CC2,18.4
6,COc1cccc2c1ccn2CCC(=O)NCCCC(=O)O,20
7,CN(C(=O)c1ccccn1)c1nc2c(s1)CCc1c-2cnn1C,52.7
8,Cc1ccc2c(c1)OCCCC2NCc1nnc2n1CCCCC2 (stereo not given),2.7
9,CC(C)c1noc(CN2CCN(C(=O)c3ccccc3F)CC2)n1,13.5
10,O=C(c1ccc[nH]1)N1CCC(c2nccn2Cc2ccncc2)CC1,13.7
11,O=S(=O)(Nc1cnn(C2CCOCC2)c1)c1ccc(F)c(F)c1,-2.6
12,CN(C)C(CNC(=O)c1cccc(-n2cnnn2)c1)c1ccccc1Cl (stereo not given),2.74
13,CC(O)CN1CCN(C(=O)c2ccc(Br)o2)CC1 (stereo not given),15.8
14,CC(NC1(CNC(=O)CC(C)(C)C)CCOCC1)c1ccccc1 (stereo not given),8.11
15,CC(=O)N1CC(=O)N(c2ccccc2)CC12CCN(Cc1nccs1)C2 (stereo not given),10.7
16,CN(C)CC1CN(Cc2csc(C3CCCC3)n2)CCO1 (stereo not given),5.26
17,Cc1cccc2nc(C(=O)N3CCC(Nc4cccnn4)CC3)cn12,5.2
18,O=C(CCNc1ncccn1)N1CCCC(n2ccnc2)C1 (stereo not given),6.33
19,CC(=O)N1CC(=O)N(c2cnn(C)c2)CC12CCN(CC1CC1)C2 (stereo not given),0
20,COCCNC(=O)c1cc2c(s1)CCN2C(=O)c1ccccc1,10.7
